rCAG RNA binder = r(CAG) repeat RNA binding; TO-PRO-1 dye displacement fluorescence; inhibition, % at 3 µM; actives 1.3% (n = 370,000);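 active means inhibition above the plate cutoff, the mean of all test compounds on that plate plus 3 SD, cut at about 35% in these data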;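 further: 0% = DMSO alone and 100% = 100 µM mitoxantrone as full dye displacement; higher means more dye released from RNA so lower well fluorescence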
NR3A LBD binder = NR3A (human) ligand-binding domain modulation; NR3A LBD differential scanning fluorimetry, Tm shift; 0% = protein alone, 100% = glycine-bound protein; Tm shift relative to glycine control, % at 25 µM; actives 2.5% (n = 340,000);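 active means melting temperature shift of at least 10% of the positive control shift, at one fixed dose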
FAS TE block = FAS thioesterase (human) inhibition; P49327; recombinant FAS-TE, OMFH fluorogenic substrate, fluorescence endpoint; inhibition, % at 15 µM; actives 0.67% (n = 360,000);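 active means compounds whose normalised, plate-corrected inhibition of enzyme fluorescence in the single-dose primary screen is 50% or more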;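 further: 0% = DMSO with enzyme and 100% = substrate without enzyme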
Target sequence (P49327 whole entry, looked up): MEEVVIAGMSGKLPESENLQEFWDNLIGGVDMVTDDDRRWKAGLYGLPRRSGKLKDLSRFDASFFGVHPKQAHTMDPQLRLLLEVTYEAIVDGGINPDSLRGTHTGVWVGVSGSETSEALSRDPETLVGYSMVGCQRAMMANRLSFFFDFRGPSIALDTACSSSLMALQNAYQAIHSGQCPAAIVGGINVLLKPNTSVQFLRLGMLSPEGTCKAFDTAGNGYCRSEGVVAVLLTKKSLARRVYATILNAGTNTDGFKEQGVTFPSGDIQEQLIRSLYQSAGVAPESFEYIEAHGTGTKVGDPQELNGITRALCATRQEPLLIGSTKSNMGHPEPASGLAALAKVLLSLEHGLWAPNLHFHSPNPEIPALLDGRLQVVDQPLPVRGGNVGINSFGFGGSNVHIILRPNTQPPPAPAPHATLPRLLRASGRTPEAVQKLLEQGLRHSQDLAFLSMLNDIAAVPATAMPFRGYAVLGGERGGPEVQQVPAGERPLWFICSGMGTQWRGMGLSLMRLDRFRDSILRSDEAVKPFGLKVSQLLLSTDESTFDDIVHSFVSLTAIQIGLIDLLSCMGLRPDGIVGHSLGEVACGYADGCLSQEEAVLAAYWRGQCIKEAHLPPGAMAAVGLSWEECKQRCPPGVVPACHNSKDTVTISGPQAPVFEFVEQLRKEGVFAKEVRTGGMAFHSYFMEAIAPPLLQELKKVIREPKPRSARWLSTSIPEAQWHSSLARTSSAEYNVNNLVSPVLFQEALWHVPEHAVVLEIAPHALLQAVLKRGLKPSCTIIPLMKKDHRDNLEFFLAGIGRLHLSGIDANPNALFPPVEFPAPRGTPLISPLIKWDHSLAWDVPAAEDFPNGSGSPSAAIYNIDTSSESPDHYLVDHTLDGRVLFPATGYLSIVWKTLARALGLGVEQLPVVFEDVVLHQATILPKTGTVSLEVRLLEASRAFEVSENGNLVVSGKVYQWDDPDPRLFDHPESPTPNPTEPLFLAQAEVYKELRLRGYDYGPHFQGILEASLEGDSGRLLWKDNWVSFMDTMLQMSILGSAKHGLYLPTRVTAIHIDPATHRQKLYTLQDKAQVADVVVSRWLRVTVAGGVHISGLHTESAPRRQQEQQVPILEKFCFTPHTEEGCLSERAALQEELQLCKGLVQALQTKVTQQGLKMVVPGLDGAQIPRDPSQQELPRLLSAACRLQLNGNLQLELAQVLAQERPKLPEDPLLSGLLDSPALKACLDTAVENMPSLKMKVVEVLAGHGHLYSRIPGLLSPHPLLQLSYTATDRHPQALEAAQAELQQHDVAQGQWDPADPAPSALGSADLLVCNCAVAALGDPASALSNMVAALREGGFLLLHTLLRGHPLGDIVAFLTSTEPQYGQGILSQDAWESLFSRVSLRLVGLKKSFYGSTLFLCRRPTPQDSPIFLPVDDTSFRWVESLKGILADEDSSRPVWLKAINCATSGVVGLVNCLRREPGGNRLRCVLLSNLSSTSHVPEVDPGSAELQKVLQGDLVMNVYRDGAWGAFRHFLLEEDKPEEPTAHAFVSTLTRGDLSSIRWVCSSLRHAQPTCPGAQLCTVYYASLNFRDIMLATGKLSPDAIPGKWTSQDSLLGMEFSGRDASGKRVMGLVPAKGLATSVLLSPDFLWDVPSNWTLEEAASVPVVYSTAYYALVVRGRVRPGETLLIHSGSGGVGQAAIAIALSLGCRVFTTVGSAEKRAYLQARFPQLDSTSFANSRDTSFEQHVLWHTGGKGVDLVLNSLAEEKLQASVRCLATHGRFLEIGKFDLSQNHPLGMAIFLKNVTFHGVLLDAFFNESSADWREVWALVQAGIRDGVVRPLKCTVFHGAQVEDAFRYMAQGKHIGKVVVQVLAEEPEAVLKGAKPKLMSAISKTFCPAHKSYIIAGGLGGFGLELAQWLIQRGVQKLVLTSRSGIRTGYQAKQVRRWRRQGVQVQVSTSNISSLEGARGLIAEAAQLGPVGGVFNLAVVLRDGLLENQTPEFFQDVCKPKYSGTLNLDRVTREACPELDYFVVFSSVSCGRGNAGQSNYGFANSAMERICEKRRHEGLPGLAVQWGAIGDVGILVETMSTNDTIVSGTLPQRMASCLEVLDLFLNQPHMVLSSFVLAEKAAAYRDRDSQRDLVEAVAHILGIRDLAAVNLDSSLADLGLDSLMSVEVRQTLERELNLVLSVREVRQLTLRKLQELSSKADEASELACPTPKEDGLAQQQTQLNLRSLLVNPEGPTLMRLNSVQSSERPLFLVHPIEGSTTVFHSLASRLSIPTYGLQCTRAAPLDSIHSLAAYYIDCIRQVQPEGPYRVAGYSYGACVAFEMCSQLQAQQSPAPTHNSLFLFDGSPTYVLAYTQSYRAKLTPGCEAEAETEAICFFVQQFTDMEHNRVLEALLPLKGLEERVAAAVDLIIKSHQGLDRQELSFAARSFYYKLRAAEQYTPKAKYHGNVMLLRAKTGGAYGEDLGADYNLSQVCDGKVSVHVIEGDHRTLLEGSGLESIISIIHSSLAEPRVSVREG
NadD block = NadD (S. aureus) enzyme inhibition; purified NadD enzyme, colorimetric absorbance read-out; inhibition, % at 20 µM; AID 602399; actives 0.78% (n = 360,000); in the data active means inhibition above about 26%
FAS-TE conf = FAS thioesterase (human) inhibition, confirmation; AID 624325; inhibition, % at 15 µM; recombinant FAS-TE, OMFH fluorogenic substrate, fluorescence; actives 45% (n = 2,300); shares compounds with FAS TE block;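 active means compounds inhibiting the enzyme by at least 50% at 15 µM in any one of the replicates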;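 further: 0% = enzyme with DMSO only and 100% = wells lacking enzyme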
* = called active by the depositor; . = no result shown. In the library only some 4.3% were active in any assay of this set; here they are far more common.

SMILES | rCAG RNA binder | NR3A LBD binder | FAS TE block | NadD block | FAS-TE conf
O=C(/C=C/c1cccc([N+](=O)[O-])c1)c1cccs1 | 1 | 0 | 2 | -3 | .
O=C(C(=O)N1CCC(CNS(=O)(=O)c2ccc(C(F)(F)F)cc2)CC1)c1cccs1 | 2 | . | . | . | .
CC(NC(=O)C12CC3CC(CC(C3)C1)C2)C(=O)N/N=C/C1=C(N2CCOCC2)C(=C\c2cccc([N+](=O)[O-])c2)/CC1 (stereo unspecified) | 2 | -10 | 89* | 3 | 12
CCCCCCCCNC(=O)/C(C#N)=C/c1ccccc1[N+](=O)[O-] | 0 | -15 | 57* | 5 | 73*
Cc1ccc(-c2cc(-c3nnc(SCC(=O)NC4CCCCC4)n3N)[nH]n2)cc1 | 2 | . | . | . | .
O=S1(=O)c2ccc(Br)cc2OC[C@H](Cc2ccccc2)N1Cc1cn(Cc2ccc(F)cc2)nn1 | 5 | . | . | . | .
Nc1c(Cl)cc(-c2csc(N3CCCC3c3nc4cc(Cl)c(N5CCCCC5)cc4n3CCOCCO)n2)cc1Cl (stereo unspecified) | 20 | -2 | 70* | 28 | 18
CN1C(=O)c2cc(NS(C)(=O)=O)ccc2OC[C@H]2O[C@@H](CC(=O)NCc3ccc(-c4ccccc4)cc3)CC[C@@H]21 | 8 | . | . | . | .
COc1cc(/C=C(\C#N)C(=O)NCC2CCCO2)ccc1OCC(=O)O (stereo unspecified) | -3 | -2 | -5 | 2 | .
O=C(Cn1c(-c2cncs2)nc2ccccc21)NCc1cccs1 | 6 | . | . | . | .
O=C(COC(=O)c1cc([N+](=O)[O-])ccc1N1CCOCC1)c1ccc(Br)cc1 | 3 | 2 | 63* | -6 | 7
CCNC(=S)NNC(=O)CSc1nnc(SCc2cccc3ccccc23)s1 | 27 | . | . | . | .
O=C1CN(C(=O)CSc2nc3cc(Cl)ccc3c(=O)n2Cc2ccccc2)c2ccccc2N1 | 6 | 0 | 76* | 25 | 20
COC(=O)c1ccc(S(=O)(=O)N2CCN(C(c3ccccc3)c3ccccc3)CC2)n1C | 3 | -2 | 55* | 20 | 7
COC(=O)[C@]12C[C@H](CC(=O)NCCCCc3ccccc3)C(=O)N(Cc3cccc4ccccc34)C1=C[C@H](C(C)C)O[C@@H]2C1CC1 | 8 | . | . | . | .
O=C(COC(=O)c1cc([N+](=O)[O-])ccc1Cl)NC1CCCC1 | -4 | -1 | 80* | -3 | 87*
O=C1C2C3C=CC(c4ccccc4)(C2C(=O)N1c1cccc(Cl)c1)C1C(=O)N(c2cccc(Cl)c2)C(=O)C31 (stereo unspecified) | 6 | 23* | 65* | 8 | 39
CC12C(=O)N(c3ccc(OC(=O)c4ccco4)cc3)C(=O)C1C1c3ccccc3C2c2ccccc21 (stereo unspecified) | 6 | -3 | 60* | 2 | 28
Fc1nc(F)c(F)c(NCCCNc2c(F)c(F)nc(F)c2F)c1F | -3 | 3 | 55* | -3 | 57*
O=C(Nc1nnc(-c2ccc3c(c2)CCCC3)o1)c1c(F)cccc1F | 25 | -1 | -1 | 15 | .
CCOC(=O)[C@@]12CCCC3=C1N(CCC3)C(=O)[C@H]2CC(=O)NCc1cccc2ccccc12 | 2 | . | . | . | .
CCn1c(SCC(=O)Nc2ccccc2-c2ccccc2)nnc1-c1cnccn1 | 2 | . | . | . | .
CC(C)(C)OC(=O)N[C@@H](CCCCNC(=O)OCc1ccccc1)c1nnc([C@H](CCCCNC(=O)OCc2ccccc2)NC(=O)OC(C)(C)C)o1 | . | 1 | 66* | 0 | 27
CC(C)c1ccc(NC(=O)C2Cc3c(-c4cccc(F)c4)ccnc3O2)cc1 (stereo unspecified) | 9 | . | 50* | 2 | 42
CCC(CC)NC(=O)c1cc(OC)c(OC)c(OC)c1 | 1 | 0 | -7 | -1 | .
SMILES | rCAG RNA binder | NR3A LBD binder | FAS TE block | NadD block | FAS-TE conf
COc1ccc(NC(=O)Nc2ccc3c(c2)C(=O)N([C@H](C)CO)C[C@H](C)[C@@H](CN(C)Cc2ccc(Cl)c(Cl)c2)OCCCC[C@@H](C)O3)cc1 | 19 | . | 62* | 40* | 8
Cc1cc2c(c(=O)n1Cc1cccnc1)C(Cc1ccccc1)C(C#N)=C(N)O2 (stereo unspecified) | 0 | 2 | 53* | 6 | 32
C/C(=N/NC(=O)c1ccccn1)c1c[nH]c2ccccc12 | 1 | 4 | -3 | 0 | .
CC(C)(C)OC(=O)CNC(=O)c1[nH]cnc1C(=O)N[C@@H](CCCCNC(=O)OC(C)(C)C)C(=O)OC(C)(C)C | -9 | 5 | 87* | 5 | 92*
O=C(NCCOc1ccccc1)c1cc([N+](=O)[O-])ccc1N1CCOCC1 | 5 | 0 | 57* | -3 | 30
CCOC1=C2CN(S(=O)(=O)c3ccc(C)cc3)[C@H](c3cccc(Cl)c3)C[C@H]2[C@H]2C(=O)N(c3ccccc3)C(=O)[C@H]2C1 | 9 | . | 81* | 21 | 19
O=C(CSc1nnc(-c2cccs2)n1Cc1ccco1)Nc1ccc(Oc2ccccc2)cc1 | 8 | . | . | . | .
COc1ccc(C(=O)NCCNc2ncc(C(F)(F)F)cc2Cl)cc1[N+](=O)[O-] | -1 | -4 | 53* | 6 | 47*
CCCN1C2CCCC1CC(NC(=O)c1ccc(C(C)(C)C)cc1)C2 (stereo unspecified) | -5 | -1 | -6 | -10 | .
Cc1cccc(N2CCN(C(=O)COc3ccc4ccc(=O)oc4c3)CC2)c1C | -2 | 0 | 70* | 3 | 83*
Cc1cccc(NC(=O)CSc2nc3c(oc4ccccc43)c(=O)n2-c2ccccc2)c1 | 21 | 2 | 57* | 16 | 35*
CCOC(=O)N1CCN(C(=O)C[C@@H]2C(=O)N3CCCC4=C3[C@@]2(C(=O)OC)CCCC4)CC1 | 2 | . | . | . | .
CCNC(=O)OCCN1C(=O)CCC12CCC(c1ccc(Cl)cc1)CC2 (stereo unspecified) | -1 | . | . | . | .
O=C(NCCc1ccccc1)C(c1cccs1)N(C(=O)CCl)c1ccc(Cl)cc1 (stereo unspecified) | -9 | -6 | 56* | 1 | 54*
Cc1ccc(NC(=O)CCNC(=O)c2ccc([N+](=O)[O-])cc2)cc1S(=O)(=O)N(C)C | 5 | -1 | 12 | -3 | .
O=C(CSc1nnc(-c2cccs2)o1)c1ccc2c(c1)OCO2 | 3 | . | . | . | .
COCC1CN(CCc2ccc(F)cc2)S(=O)(=O)c2c(F)cccc2O1 (stereo unspecified) | 2 | . | . | . | .
CCCC(=O)N1CCC(C(=O)NC2CCCc3ccccc32)CC1 (stereo unspecified) | 2 | . | . | . | .
CC(=O)Nc1cccc(-c2csc(Nc3ncccn3)n2)c1 | 13 | . | . | . | .
N#Cc1ccc(NCCCN2CCC(C(O)(c3ccccc3)c3ccccc3)CC2)cc1 | -1 | . | . | . | .
CC(=NN1CCN(Cc2ccccc2Cl)CC1)c1ccc(O)cc1 | 1 | . | . | . | .
O=[N+]([O-])c1ccc(Sc2n[nH]c(-c3ccccc3)n2)nc1 | 4 | 7 | 52* | 8 | 64*
C/C(=N\Nc1ncc(Cl)cc1Cl)c1ccc(OC(F)F)cc1 | 2 | -20 | 52* | -1 | 59*
O=[N+]([O-])c1cccc(NC(=S)NCc2ccncc2)c1 | 0 | 1 | 48 | 5 | .
